# PLCb3 inh – human PLC-beta3 inhibitors, primary screen, biochemical, fluorescence | 370,000 tested, 0.18% active | AID 720704, 2013 | inhibition, % at 12.2 µM | Purified PLC-beta3, fluorogenic substrate; in the data active = inhibition above about 11%;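 also: 0% = median of compound wells on plate and 100% = full blocker control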
# ADAM10 inh – human ADAM10 inhibitors, primary screen, biochemical, QFRET, HTS; recombinant ADAM10, EDANS/DABCYL FRET peptide cleavage, 3 h; inhibition, % at 7 µM; 370,000 tested, 0.62% active;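 active = inhibition above a per-campaign cutoff equal to the mean of compounds falling between control-based bounds plus 3 SD, cut at about 20% in these data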;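 also: 0% = DMSO wells while the 100% control is not disclosed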
# ADAM17 inh – ADAM17 inhibitors, primary screen, biochemical, QFRET; recombinant ADAM17, EDANS/DABCYL FRET peptide cleavage; Disintegrin and metalloproteinase domain-containing protein 17 (Homo sapiens), P78536; inhibition, % at 6.95 µM; AID 720648, 2013; 370,000 tested, 0.83% active;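 active = inhibition above the mean of compounds lying between control limits plus 3 SD, set per campaign, cut at about 8.5% in these data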;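 also: 0% = DMSO-only wells as the low control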
# proKLK7 act – proKLK7 zymogen activators, primary screen, biochemical, fluorescence intensity. 370,000 tested, 0.9% active. Kallikrein-7 (Homo sapiens), P49862. purified proKLK7, EDANS-DABCYL substrate fluorescence; 100% is mature enzyme control, 0% vehicle. AID 652039, 2013. activation, % at 7 µM;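 active = activation above the mean of all tested compounds plus 3 SD, computed per campaign excluding outliers beyond control limits, cut at about 13% in these data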
# sPLA2-III inh – human group III sPLA2 inhibitors, primary screen, biochemical, QFRET, BODIPY PC-A2 liposome substrate. 370,000 tested, 0.56% active. inhibition, % at 12.2 µM. Group 3 secretory phospholipase A2 (Homo sapiens), Q9NZ20. QFRET BODIPY PC-A2 liposome hydrolysis, fluorescence;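 active = inhibition above mean plus 3 SD of compounds lying within the high and low control bounds, cut at about 19% in these data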;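 also: 0% = median of test compound wells and 100% = no enzyme DMSO wells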
# PLC-gamma1 inh – PLC-gamma1 enzyme inhibitors, primary screen, biochemical, fluorescence, purified enzyme | inhibition, % at 12.2 µM | fluorogenic substrate | 370,000 tested, 0.84% active; in the data active = inhibition above about 9.5%
# ADAM10 confirm – human ADAM10 inhibitors, confirmation, biochemical, QFRET, triplicate; shares compounds with ADAM10 inh; ADAM10 QFRET peptide cleavage, EDANS fluorescence; inhibition, % at 6.95 µM; 2,100 tested, 1% active; AID 743208, 2013;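 active = inhibition above about 20% chosen separately for each screening run, limit read from the data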;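 also: 0% = DMSO wells and 100% = marimastat wells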
# ADAM17 ctr – ADAM17 inhibitors, counter-screen for ADAM10 exosite inhibitor project, biochemical, QFRET, high throughput | 2,100 tested, 0.5% active | AID 743214, 2013 | inhibition, % at 6.95 µM | shares compounds with ADAM10 inh | ADAM17 QFRET peptide cleavage, EDANS fluorescence;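 active = mean triplicate inhibition above the solvent-only control wells' mean plus 3 SD, cut at about 12% in these data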;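 also: 0% = DMSO wells and 100% = marimastat wells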
# ADAM10 counter – ADAM10 inhibitors, counter-screen for ADAM17 exosite inhibitor project, biochemical, FRET, human ADAM10 | shares compounds with ADAM17 inh | recombinant ADAM10, EDANS/DABCYL FRET peptide cleavage, 3 h | inhibition, % at 6.95 µM | 2,900 tested, 47% active | AID 743256, 2014;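 active = mean inhibition over the triplicate runs exceeds the activity threshold set in the earlier primary screen, cut at about 20% in these data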;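 also: 0% = DMSO wells and 100% = marimastat wells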
# ADAM17 confirm – ADAM17 inhibitors, hit retest, confirmation, biochemical, QFRET peptide cleavage. shares compounds with ADAM17 inh. recombinant ADAM17, EDANS/DABCYL QFRET peptide cleavage. inhibition, % at 6.95 µM. 2,900 tested, 65% active;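 active = mean inhibition across replicates above the hit cutoff set in the primary screen, cut at about 8.5% in these data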;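 also: 0% = DMSO wells and 100% = marimastat wells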
# * marks the source's active call; other numbers are inactive results; x = not tested or not shown. Only some compounds are listed: those with a hit (about 3.4% of all), similar ones and a draw of the others.
SMILES,PLCb3 inh,ADAM10 inh,ADAM17 inh,proKLK7 act,sPLA2-III inh,PLC-gamma1 inh,ADAM10 confirm,ADAM17 ctr,ADAM10 counter,ADAM17 confirm
CC1(C(=O)Nc2ccc3c(c2)OCO3)Cc2c(-c3cccc(C(F)(F)F)c3)ccnc2O1 (configuration not stated),-1,21*,10*,0,-2,2,7,3,24*,13*
C[C@H](CO)N1C[C@H](C)[C@@H](CN(C)C(=O)Nc2ccccc2)Oc2c(NC(=O)Nc3ccccc3)cccc2C1=O,2,0,-6,0,-8,0,x,x,x,x
CC(NC(=O)COC(=O)c1cc(NS(=O)(=O)c2ccc(Cl)c([N+](=O)[O-])c2)ccc1O)C1CC2CCC1C2 (configuration not stated),2,22*,8.8*,0,-41,-2,9,2,38*,17*
O=C(N/N=C/c1ccccc1Br)c1ccc(CSc2cccc3cccnc23)cc1,-34,-69,-21,-1,2,-22,x,x,x,x
Cn1c(=O)cc(OCC(=O)N2CCN(c3ccccc3Cl)CC2)c2ccccc21,5,-2,-4,0,4,1,x,x,x,x
CC(=O)c1ccc(S(=O)(=O)N2CCCc3ccccc32)cc1,-1,5,2,0,-8,7,x,x,x,x
COC(=O)[C@]12C[C@H](CC(=O)NCCCCc3ccccc3)C(=O)N(Cc3ccc(Cl)cc3Cl)C1=C[C@H](C(C)C)O[C@@H]2C1CC1,1,-7,-5,0,0,-2,x,x,x,x
C=CC[C@@H](CC(=O)N(CCO)Cc1ccccc1)C(=O)N[C@H](COC(=O)[C@@H](CC=C)Cc1ccc(F)cc1)Cc1c[nH]c2ccccc12,0,39*,14*,2,-99,4,10,4,46*,25*
CCc1ccc(NC(=O)c2ccc(F)c(S(=O)(=O)N(CC)c3ccccc3)c2)cc1,2,20*,3,0,-8,3,3,0,x,x
COc1ccc(CCN(Cc2ccccn2)C(=S)Nc2ccccc2F)cc1OC,-7,-4,-3,-1,-2,1,x,x,x,x
Cc1oc2c(cc(NS(=O)(=O)c3cccs3)c3ccccc32)c1C(=O)OC(C)C,-1,24*,9.7*,0,-41,4,6,3,38*,14*
O=C(OCCOc1cccc(Cl)c1)C1CCN(S(=O)(=O)c2ccccc2)CC1,-5,21*,8.6*,0,-27,3,6,2,21*,11*
COc1ccc(-c2cc(C(=O)OCC(=O)c3c(N)n(C)c(=O)n(C)c3=O)c3ccccc3n2)cc1,-47,-34,-14,1,-1,-28,x,x,x,x
CCCCNS(=O)(=O)c1ccc2nc(SCC(=O)Nc3ccccc3)[nH]c2c1,9,23*,9.1*,0,-70,9,3,-1,10,3

# Screening data from PubChem.
